# Assay results published in the supplement of paper PMC8371130.
# Where a name gives a salt, the structure may show the parent alone.
# Test system: HL-1
# Test: relative cell viability (CellTiter-Glo) vs DMSO control (% of DMSO control); higher = more viable cells
# In short: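 HL-1 mouse atrial cardiomyocytes were plated in 384-well plates at 1000 cells per well together with compounds at 40, 200, 1000 or 5000 nM in 0.01% DMSO. One day later, cells went to a hypoxic workstation (1% O2) for 48 h, then were reoxygenated for 24 h in a normal incubator, or stayed in normoxia for the same time. Cell viability was read by CellTiter-Glo luminescence and normalised to vehicle-treated control cells.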
# [1] = oxygen condition: hypoxia 48 h (1% O2) + reoxygenation 24 h, 40 nM
# [2] = oxygen condition: hypoxia 48 h (1% O2) + reoxygenation 24 h, 200 nM
# [3] = oxygen condition: hypoxia 48 h (1% O2) + reoxygenation 24 h, 1000 nM
# [4] = oxygen condition: hypoxia 48 h (1% O2) + reoxygenation 24 h, 5000 nM
# [5] = oxygen condition: normoxia 72 h, 40 nM
# [6] = oxygen condition: normoxia 72 h, 200 nM
# [7] = oxygen condition: normoxia 72 h, 1000 nM
# [8] = oxygen condition: normoxia 72 h, 5000 nM
SMILES,relative cell viability [1],relative cell viability [2],relative cell viability [3],relative cell viability [4],relative cell viability [5],relative cell viability [6],relative cell viability [7],relative cell viability [8]
COc1cc2nc(N(C)CCCNC(=O)C3CCCO3)nc(N)c2cc1OC (stereo unspecified) [Alfuzosin hydrochloride],103,106,99.9,106,103,107,114,112
Cc1cn(-c2cc(NC(=O)c3ccc(C)c(Nc4nccc(-c5cccnc5)n4)c3)cc(C(F)(F)F)c2)cn1 [Nilotinib],101,81.4,107,111,105,104,104,108
O=C1O[C@H]([C@@H](O)CO)C([O-])=C1O.[Na+] [Sodium ascorbate],99.7,101,106,117,98.8,103,102,114
COc1ccc2c(c1OC)C(=O)O[C@@H]2[C@H]1c2c(cc3c(c2OC)OCO3)CCN1C [Noscapine HCl],97.5,98,99.1,103,94.9,106,104,109
CC(CN(C)C)CN1c2ccccc2CCc2ccccc21 (stereo unspecified) [Trimipramine Maleate],103,105,111,111,99.2,101,102,94.2
CN(C)c1nc(N(C)C)nc(N(C)C)n1 [Altretamine],102,109,115,109,115,103,108,122
CCCN[C@H]1CCc2nc(N)sc2C1 [Pramipexole dihydrochloride monohydrate],103,98.2,99.8,107,99,105,101,110
COc1ccc2cccc(CCNC(C)=O)c2c1 [Agomelatine],96.1,109,84.5,113,94.3,90.4,132,111
CC(C)(C)c1ccc(C(O)CCCN2CCC(C(O)(c3ccccc3)c3ccccc3)CC2)cc1 (stereo unspecified) [Terfenadine],89,102,94.4,79.4,97.4,91.5,76.7,79.7
O=C1CCc2cc(OCCCCc3nnnn3C3CCCCC3)ccc2N1 [Cilostazol],107,107,111,107,105,108,106,109
CN(N=O)C(=O)N[C@@H](C=O)[C@@H](O)[C@H](O)[C@H](O)CO [Streptozotocin],103,103,99.8,109,99.9,109,104,102
CCCC(=O)Nc1ccc(OCC(O)CNC(C)C)c(C(C)=O)c1 (stereo unspecified) [Acebutolol HCl],102,108,107,114,104,107,106,116
CCOC(=O)c1ncn2c1CN(C)C(=O)c1cc(F)ccc1-2 [Flumazenil],104,107,100,115,107,98.5,104,106
C[C@](N)(Cc1ccc(O)c(O)c1)C(=O)O [Methyldopa],105,79.3,104,103,98.8,91.9,102,109
Nc1nc(N)nc(-c2cc(Cl)ccc2Cl)n1 [Irsogladine],101,104,107,109,98.2,104,108,107
COC(=O)C1=C(C)NC(C)=C(C(=O)OC2CCCN(Cc3ccccc3)C2)C1c1cccc([N+](=O)[O-])c1 (stereo unspecified) [Benidipine hydrochloride],104,113,109,25,114,109,102,24
CCCCC(=O)N(Cc1ccc(-c2ccccc2-c2nnn[nH]2)cc1)[C@H](C(=O)O)C(C)C [Valsartan],104,97.5,80.6,51.6,98.1,95.6,93.8,45.1
CN1CCC(OC(c2ccccc2)c2ccccc2)CC1 [Diphenylpyraline HCl],102,96.9,99.3,110,96.9,103,102,100
Cc1cccc(N(C)C(=S)Oc2ccc3ccccc3c2)c1 [Tolnaftate],91.4,102,100,105,102,101,105,103
CC(C[N+](C)(C)C)OC(N)=O (stereo unspecified) [Bethanechol chloride],96.1,99.6,107,86.9,104,104,98.4,111
CCCc1nn(C)c2c(=O)[nH]c(-c3cc(S(=O)(=O)N4CCN(C)CC4)ccc3OCC)nc12 [Sildenafil citrate],99.7,102,105,104,107,103,101,109
O=c1c(-c2ccc(O)cc2)coc2cc(O)cc(O)c12 [Genistein],104,106,113,110,111,104,106,111
